# Source: the supplement of paper PMC4466140
# Molecular target: AgAbp1
# Assay: SPOT peptide array binding signal intensity (averaged, normalized) (arbitrary units (background-subtracted, floor 0; scale differs between SH3 domains)); higher = stronger binding of the SH3 domain to the peptide
# Summary of the method: (§1)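 The binding signal is the normalized, background-subtracted spot intensity averaged over replicates; its arbitrary units differ between domains. It was obtained by incubating 10 μg/ml GST-fused SH3 domains from four yeast species overnight at 4°C in TBS-based blocking buffer on cellulose membranes with synthetic 15-mer peptides, cysteines replaced by serines, then detecting with anti-GST antibody, HRP anti-mouse secondary and luminol.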
row,Binder,SPOT peptide array binding signal intensity
1,KKEKKPPKIPKKVYT,2950

# Molecular target: AgBbc1
# Assay: as above
# Summary of the method: as §1
row,Binder,SPOT peptide array binding signal intensity
1,KKEKKPPKIPKKVYT,9.5

# Molecular target: AgBem1-D1
# Assay: as above
# Summary of the method: as §1
row,Binder,SPOT peptide array binding signal intensity
1,KKEKKPPKIPKKVYT,8

# Molecular target: AgBzz1-D1
# Assay: as above
# Summary of the method: as §1
row,Binder,SPOT peptide array binding signal intensity
1,KKEKKPPKIPKKVYT,253

# Molecular target: AgBzz1-D2
# Assay: as above
# Summary of the method: as §1
row,Binder,SPOT peptide array binding signal intensity
1,KKEKKPPKIPKKVYT,43

# Molecular target: AgCyk3
# Assay: as above
# Summary of the method: as §1
row,Binder,SPOT peptide array binding signal intensity
1,KKEKKPPKIPKKVYT,≤ 0

# Molecular target: AgFus1
# Assay: as above
# Summary of the method: as §1
row,Binder,SPOT peptide array binding signal intensity
1,KKEKKPPKIPKKVYT,1

# Molecular target: AgHof1
# Assay: as above
# Summary of the method: as §1
row,Binder,SPOT peptide array binding signal intensity
1,KKEKKPPKIPKKVYT,29.2

# Molecular target: AgHse1
# Assay: as above
# Summary of the method: as §1
row,Binder,SPOT peptide array binding signal intensity
1,KKEKKPPKIPKKVYT,35.5

# Molecular target: AgLsb1
# Assay: as above
# Summary of the method: as §1
row,Binder,SPOT peptide array binding signal intensity
1,KKEKKPPKIPKKVYT,≤ 0

# Molecular target: AgLsb4
# Assay: as above
# Summary of the method: as §1
row,Binder,SPOT peptide array binding signal intensity
1,KKEKKPPKIPKKVYT,1.5

# Molecular target: AgMyo5
# Assay: as above
# Summary of the method: as §1
row,Binder,SPOT peptide array binding signal intensity
1,KKEKKPPKIPKKVYT,≤ 0

# Molecular target: AgNbp2
# Assay: as above
# Summary of the method: as §1
row,Binder,SPOT peptide array binding signal intensity
1,KKEKKPPKIPKKVYT,19

# Molecular target: AgRvs167
# Assay: as above
# Summary of the method: as §1
row,Binder,SPOT peptide array binding signal intensity
1,KKEKKPPKIPKKVYT,2.5

# Molecular target: AgSho1
# Assay: as above
# Summary of the method: as §1
row,Binder,SPOT peptide array binding signal intensity
1,KKEKKPPKIPKKVYT,5

# Molecular target: AgSla1-D1-D2
# Assay: as above
# Summary of the method: as §1
row,Binder,SPOT peptide array binding signal intensity
1,KKEKKPPKIPKKVYT,≤ 0

# Molecular target: AgSla1-D3
# Assay: as above
# Summary of the method: as §1
row,Binder,SPOT peptide array binding signal intensity
1,KKEKKPPKIPKKVYT,4.5

# Molecular target: CaAbp1-D1
# Assay: as above
# Summary of the method: as §1
row,Binder,SPOT peptide array binding signal intensity
1,KKEKKPPKIPKKVYT,892

# Molecular target: CaAbp1-D2
# Assay: as above
# Summary of the method: as §1
row,Binder,SPOT peptide array binding signal intensity
1,KKEKKPPKIPKKVYT,1670

# Molecular target: CaBbc1
# Assay: as above
# Summary of the method: as §1
row,Binder,SPOT peptide array binding signal intensity
1,KKEKKPPKIPKKVYT,88.5

# Molecular target: CaBem1-D1
# Assay: as above
# Summary of the method: as §1
row,Binder,SPOT peptide array binding signal intensity
1,KKEKKPPKIPKKVYT,28

# Molecular target: CaBzz1-D1
# Assay: as above
# Summary of the method: as §1
row,Binder,SPOT peptide array binding signal intensity
1,KKEKKPPKIPKKVYT,1950

# Molecular target: CaBzz1-D2
# Assay: as above
# Summary of the method: as §1
row,Binder,SPOT peptide array binding signal intensity
1,KKEKKPPKIPKKVYT,2760

# Molecular target: CaCyk3
# Assay: as above
# Summary of the method: as §1
row,Binder,SPOT peptide array binding signal intensity
1,KKEKKPPKIPKKVYT,≤ 0

# Molecular target: CaFus1
# Assay: as above
# Summary of the method: as §1
row,Binder,SPOT peptide array binding signal intensity
1,KKEKKPPKIPKKVYT,99

# Molecular target: CaHof1
# Assay: as above
# Summary of the method: as §1
row,Binder,SPOT peptide array binding signal intensity
1,KKEKKPPKIPKKVYT,1

# Molecular target: CaHse1
# Assay: as above
# Summary of the method: as §1
row,Binder,SPOT peptide array binding signal intensity
1,KKEKKPPKIPKKVYT,110

# Molecular target: CaLsb1
# Assay: as above
# Summary of the method: as §1
row,Binder,SPOT peptide array binding signal intensity
1,KKEKKPPKIPKKVYT,0.25

# Molecular target: CaLsb4
# Assay: as above
# Summary of the method: as §1
row,Binder,SPOT peptide array binding signal intensity
1,KKEKKPPKIPKKVYT,≤ 0

# Molecular target: CaMyo5
# Assay: as above
# Summary of the method: as §1
row,Binder,SPOT peptide array binding signal intensity
1,KKEKKPPKIPKKVYT,1.5

# Molecular target: CaNbp2
# Assay: as above
# Summary of the method: as §1
row,Binder,SPOT peptide array binding signal intensity
1,KKEKKPPKIPKKVYT,10

# Molecular target: CaRvs167
# Assay: as above
# Summary of the method: as §1
row,Binder,SPOT peptide array binding signal intensity
1,KKEKKPPKIPKKVYT,2

# Molecular target: CaRvs167-3
# Assay: as above
# Summary of the method: as §1
row,Binder,SPOT peptide array binding signal intensity
1,KKEKKPPKIPKKVYT,4.5

# Molecular target: CaSho1
# Assay: as above
# Summary of the method: as §1
row,Binder,SPOT peptide array binding signal intensity
1,KKEKKPPKIPKKVYT,13

# Molecular target: CaSla1-D1-D2
# Assay: as above
# Summary of the method: as §1
row,Binder,SPOT peptide array binding signal intensity
1,KKEKKPPKIPKKVYT,79

# Molecular target: CaSla1-D3
# Assay: as above
# Summary of the method: as §1
row,Binder,SPOT peptide array binding signal intensity
1,KKEKKPPKIPKKVYT,≤ 0

# Molecular target: ScAbp1
# Assay: as above
# Summary of the method: as §1
row,Binder,SPOT peptide array binding signal intensity
1,KKEKKPPKIPKKVYT,901
